Data on 13 compounds can be found in PubChem BioAssay (NCI).

Holding throughout (test): NCI-60 one-dose screen, 48 h (100 = growth as untreated, 0 = no growth, -100 = all killed)
Holding throughout (details): 10 µM unless noted

Assay [1] concerns EKVX NSCLC.
Assay [2] has as its system SN12C renal.
Assay [3] relates to UO-31 renal.
Assay [4] concerns TK-10 renal.
Assay [5] concerns ACHN renal.
The subject of assay [6] is CAKI-1 renal.
For assay [7], the system named is A498 renal.
Assay [8] concerns CCRF-CEM leukemia.
Assay [9] concerns MOLT-4 leukemia.
Assay [10] deals with SR leukemia.

About 83,000 compounds went through this panel and 20% of them were active in at least one assay; those are over-represented in the sample as a whole.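 The test compound was applied at a single concentration to cells in 96-well plates for 48 hours, and percent growth was recorded.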 Unmarked numbers belong to inactive results. The source made the active and inactive calls. The calls were made as follows: active = growth percent below 10; inactive = the rest.

Consider `O=S(=O)(Nc1ncccn1)c1ccc(NC2Nc3nc4ccccc4nc3S2)cc1` (stereo not given), for which the growth in assay [1] was 90.7%; in [2], 97.7%; in [3] it was 78.5%; in [4], 109%; in [5] it was 98.5%; in assay [6], 94%. Further, the growth in [7] was 99.3%; in [8], 104%; in [9], 99.7%; in assay [10], 102%.
`O=C(Cn1cc(COc2ncnc3c2cnn3-c2ccccc2)nn1)Nc1ccccn1`: the growth was 86.2% in [1]; 94.6% in assay [2]; 62.7% in [3]; 115% in assay [4]; 91.1% in assay [5]; 86.6% in [6]. For the same compound, the growth in assay [7] is 78.7%; in assay [8] it was 96.7%; in assay [9], 89.9%; in assay [10], 101%.
Consider `COc1cc(/C=C2\CCC/C(=C\c3cc(CN4CCOCC4)c(O)c(OC)c3)C2=O)cc(CN2CCOCC2)c1O`, for which the growth in [1] is 54.3%; in [2], 29.3%; in assay [3] it was 52.6%; in assay [4], 53.8%; in [5], 25.1%; in [6] it was 46.1%. Further, the growth in [7] is 58.6%; in [8] it was 14.8%; in assay [9], 11%; in [10] it was 38%.
As for `CCN1C(=O)N(CC)C2C1NC(=S)N2/N=C/C=C/c1ccccc1OC` (stereo not given), the growth in assay [1] is 30.9%; in assay [2] it was 26%; in assay [3], 46.3%; in assay [4], 55.2%; in assay [5] it was 22.9%; in [6] it was 28.4%. Besides, the growth is -4.32% (active) in assay [7], 13.8% in assay [8], 15.7% in [9] and 12% in [10].
With `CSc1nc2c(c(=O)[nH]1)N=C1c3ccccc3C(=O)C1C(c1ccc(F)cc1)N2` (stereo not given), the growth in assay [1] was 74.8%; in assay [2] it was 87.7%; in assay [3] it was 62.8%; in assay [4] it was 78.2%; in assay [5], 59.1%; in assay [6], 25.8%. Also, the growth was 88.2% in [7], 52.5% in assay [8], 76% in assay [9] and 31.5% in assay [10].
As for `Cn1nc(C(F)(F)F)c(-c2ccc(Cl)c(C(F)(F)F)c2)c1-c1ccc(OCc2ccc(Cl)cc2)cc1O`, the growth in assay [1] is 12.8%; in assay [2], 6.24% (active); in assay [3] it was -6.34% (active); in assay [4], 0.361% (active); in assay [5], 5.21% (active); in assay [6] it was 19.8%. Besides, the growth in [7] was 5.29% (active); in assay [8], 9.89% (active); in assay [9] it was 12.3%; in assay [10] it was 25.1%.
Regarding `COc1cc(/C=C/C(=O)N2c3ccccc3CC2C)c(OC)c2c1OCO2` (stereo not given), the growth was 87.7% in assay [1]; 97.1% in assay [2]; 77.9% in assay [3]; 96% in assay [4]; 95.7% in assay [5]; 101% in [6]. In addition, the growth in [7] was 69.1%; in assay [8], 94.6%; in assay [9] it was 84.6%; in [10] it was 102%.
Turning to `CC(C)CCOc1ccc(-c2n[nH]c(C(F)(F)F)c2-c2cncc(C#N)c2)c(O)c1`, the growth is 3.52% (active) in assay [1]; 3.81% (active) in assay [2]; 3.89% (active) in [3]; 11.4% in assay [4]; 8.84% (active) in [5]; 9.47% (active) in [6]. The growth in [7] is -25.5% (active); in assay [8] it was 6.67% (active); in assay [9] it was 23%; in [10], 33.7%.
For `O=C(c1nc2ccccc2[nH]1)C1C(c2ccc([N+](=O)[O-])cc2)C2CC3CCCCC3N2[C@@]12C(=O)Nc1cc(Cl)ccc12` (stereo not given in full), the growth in [1] is 16.6%; in [2], 34.1%; in assay [3] it was 13.1%; in assay [4], 36.7%; in assay [5] it was 18.4%; in assay [6] it was 41.5%. Besides, the growth in [7] was -1.18% (active); in assay [8] it was 24.2%; in [9], 8.23% (active); in assay [10] it was 19.6%.
`Clc1ccc(COc2ccc(Nc3ncnc4onc(-c5ccccc5)c34)cc2)cc1`: the growth is 95.6% in assay [1]; 87.8% in assay [2]; 90.5% in [3]; 91.4% in assay [4]; 41.7% in assay [5]; 84.6% in assay [6]. Moreover, the growth in assay [7] was 69.2%; in [8] it was 73.2%; in [9] it was 85.9%; in assay [10], 43.8%.
Turning to `CN(CCc1ccccc1)C(=S)N(C(=O)c1ccc([N+](=O)[O-])cc1)c1ccc(Cl)cc1`, the growth is 95.1% in [1]; 89% in assay [2]; 76.8% in assay [3]; 76% in assay [4]; 106% in assay [5]; 85.5% in assay [6]. For the same compound, the growth in [7] is 93.4%; in [8] it was 39.6%; in [9] it was 43.1%; in [10], 25%.
Regarding `O=Cc1cc2ccccc2nc1Nc1nccs1`, the growth in assay [1] is 98.5%; in assay [2], 45.5%; in assay [3], 31.2%; in assay [4], 101%; in assay [5] it was 31.5%; in [6], 79.5%. Also, the growth in assay [7] was 81.9%; in assay [8] it was 46.7%; in assay [9], 23.4%; in [10], 33.9%.
For `CN1C(=O)N(C)C2Nn3c(s/c(=C4\C(=O)N(CCc5ccccc5)c5ccccc54)c3=O)=NC21` (stereo not given), the growth was 58% in [1]; 74.3% in assay [2]; 62.9% in [3]; 70.5% in assay [4]; 59.3% in assay [5]; 49.2% in [6]. The growth in assay [7] was 70.3%; in [8], 53.1%; in assay [9] it was 70.8%; in assay [10], 30.4%.
